Assay results: the antibiotic and cytotoxicity screens of Wong et al. (2023)
The campaign covered roughly 39,000 compounds. About 3,300 (8.5%) were called active. The sample holds actives, similar compounds and a random draw of the others, so the mix is not that of the screen.

test system: HepG2; experiment: cytotoxicity call (relative viability < 0.9); settings: 10 µM

Row | Compound | cytotoxicity call
1 | CN(C)CC#Cc1ccc([C@H]2[C@@H](CO)N3CCCCN(C(=O)CN(C)C)C[C@H]23)cc1 | inactive
2 | C[C@@H]1CN([C@@H](C)CO)C(=O)c2cc(NS(=O)(=O)c3ccc(Cl)cc3)ccc2O[C@@H](C)CCCCO[C@H]1CN(C)Cc1ccc(C(=O)O)cc1 | inactive
3 | CCc1c(O)cc(O)c(C(=O)c2ccc(OCCN3CCOCC3)c(OC)c2)c1CC(=O)N(CCOC)CCOC | active
4 | C[C@@H]1CN([C@@H](C)CO)C(=O)c2cc(NC(=O)Nc3cccc4ccccc34)ccc2O[C@@H](C)CCCCO[C@@H]1CN(C)CC1CCCCC1 | active
5 | COCCN1C(=O)C2=C(C1=O)[C@H]1N(C)c3ccccc3[C@@]13C[C@@H](CO)N(C(C)=O)C3=N2 | inactive
6 | COc1cc2c(cc1-c1coc3c4c(c(OC)cc3c1=O)OC(C)(C)CC4)OCO2 | inactive
7 | Cc1ccc(S(=O)(=O)N(C)C[C@@H]2Oc3cc(Br)ccc3S(=O)(=O)N([C@@H](C)CO)C[C@H]2C)cc1 | inactive
8 | Cc1ccc(S(=O)(=O)Nc2ccc3c(c2)CC(=O)N([C@@H](C)CO)C[C@H](C)[C@@H](CN(C)Cc2ccc(Cl)c(Cl)c2)O3)cc1 | inactive
9 | Cc1noc(C)c1NC(=O)N[C@@H]1C=C[C@@H](CC(=O)N2CCN(C)CC2)O[C@H]1CO | inactive
10 | COc1ccc([Si](C)(C)[C@@H]2[C@@H](CCO)O[C@]3(C(=O)N(Cc4cccc(N5C(=O)c6ccccc6Oc6ccccc65)c4)c4ccccc43)[C@H]2C)cc1 | active
11 | Cc1ccc(S(=O)(=O)Nc2ccc3c(c2)C(=O)N([C@H](C)CO)C[C@H](C)[C@H](CN(C)Cc2ccc(C(F)(F)F)cc2)OCCCC[C@H](C)O3)cc1 | inactive
12 | COc1ccc(C[C@H](NC(=O)[C@H](C)NC(=O)CN2CCOCC2)C(=O)N[C@@H](Cc2ccccc2)C(=O)[C@@]2(C)CO2)cc1 | active
13 | CC(C)NC(=O)N(C)C[C@@H]1Oc2c(NS(=O)(=O)c3cccs3)cccc2C(=O)N([C@@H](C)CO)C[C@@H]1C | inactive
14 | C[C@@H]1CCCCO[C@H](CN(C)C(=O)Nc2cccc3ccccc23)[C@H](C)CN([C@@H](C)CO)C(=O)c2cc(NC(=O)CCC(F)(F)F)ccc2O1 | inactive
15 | C[C@@H]1CN([C@@H](C)CO)C(=O)c2cc(NC(=O)C3CC3)ccc2O[C@@H]1CN(C)S(=O)(=O)c1cccs1 | inactive
16 | C[C@H](CO)N1C[C@H](C)[C@H](CN(C)C(=O)Nc2ccccc2)OCCCC[C@H](C)Oc2ccc(NC(=O)Nc3ccc4c(c3)OCO4)cc2C1=O | inactive
17 | C[C@H](CO)N1C[C@H](C)[C@H](CN(C)C(=O)Nc2cccc3ccccc23)OCCCC[C@H](C)Oc2ccc(NC(=O)C3CCCCC3)cc2C1=O | active
18 | COc1ccc(/C=C/C(=O)C=C(O)/C=C/c2ccc(OC)c(OC)c2)cc1OC | inactive
19 | C[C@@H]1CN([C@@H](C)CO)C(=O)c2cc(NC(=O)Nc3ccc(C(F)(F)F)cc3)ccc2O[C@H]1CN(C)Cc1ccc(Cl)c(Cl)c1 | inactive

Row | Compound | cytotoxicity call
20 | Cc1ccccc1S(=O)(=O)N(C)C[C@@H]1Oc2ccc(NC(=O)Nc3ccc(Cl)c(Cl)c3)cc2CC(=O)N([C@@H](C)CO)C[C@@H]1C | active
21 | C/C=C/C[C@@H](C)[C@@H](O)[C@H]1C(=O)N[C@@H](CC)C(=O)N(C)CC(=O)N(C)[C@@H]([C@@H](C)CC)C(=O)N[C@@H](C(C)C)C(=O)N(C)[C@@H](CC(C)C)C(=O)N[C@@H](C)C(=O)N[C@H](C)C(=O)N(C)[C@@H](CC(C)C)C(=O)N(C)[C@@H](CC(C)C)C(=O)N(C)[C@@H](C(C)C)C(=O)N1C | inactive
22 | COc1ccc2c(=O)cc(-c3ccccc3)oc2c1OC | inactive
23 | C[C@@H]1CN([C@@H](C)CO)C(=O)Cc2cc(NS(C)(=O)=O)ccc2O[C@H]1CN(C)S(=O)(=O)c1ccccc1 | inactive
24 | O=C(C[C@@H]1CC[C@H]2[C@@H](COC[C@@H](O)CN2S(=O)(=O)c2ccccc2)O1)N1CCc2ccccc2C1 | inactive
25 | Cc1ccc(S(=O)(=O)Nc2ccc3c(c2)C(=O)N([C@H](C)CO)C[C@H](C)[C@H](CN(C)S(=O)(=O)c2ccc(Cl)cc2)OCCCC[C@H](C)O3)cc1 | inactive
26 | Cc1noc(C)c1NC(=O)Nc1ccc2c(c1)C(=O)N([C@H](C)CO)C[C@H](C)[C@H](CN(C)Cc1ccc(C(=O)O)cc1)OCCCC[C@@H](C)O2 | inactive
27 | COc1ccc(S(=O)(=O)Nc2ccc3c(c2)C(=O)N([C@@H](C)CO)C[C@@H](C)[C@@H](CN(C)CC2CCCCC2)OCCCC[C@@H](C)O3)cc1 | active
28 | C[C@H]1CN([C@@H](C)CO)C(=O)c2cc(-c3ccncc3)cnc2O[C@@H]1CN(C)S(=O)(=O)c1ccc(F)cc1 | inactive
29 | C[C@H](CO)N1C[C@H](C)[C@H](CN(C)S(C)(=O)=O)Oc2ccc(NS(=O)(=O)c3ccccc3)cc2C1=O | inactive
30 | C[C@@H]1CN([C@H](C)CO)C(=O)c2cc(NC(=O)Nc3ccc4c(c3)OCO4)ccc2O[C@@H](C)CCCCO[C@@H]1CN(C)Cc1ccc(Cl)c(Cl)c1 | active
31 | C[C@@H]1CN([C@@H](C)CO)C(=O)c2cccc(NC(=O)Nc3ccc(C(F)(F)F)cc3)c2O[C@H]1CN(C)Cc1ccc2c(c1)OCO2 | inactive
32 | Cc1ccc(NC2=CC(=O)C[C@H](c3ccc(Cl)cc3)C2)cc1 | inactive
33 | C[C@@H]1CCCCO[C@@H](CN(C)Cc2ccc(C(F)(F)F)cc2)[C@@H](C)CN([C@H](C)CO)C(=O)c2cc(NS(=O)(=O)c3cccs3)ccc2O1 | active
34 | CCOC(=O)C[C@H]1CCCNC1 | inactive
35 | CC(=O)Nc1ccccc1 | inactive
36 | COc1ccc(S(=O)(=O)Nc2ccc3c(c2)CC(=O)N([C@H](C)CO)C[C@H](C)[C@@H](CN(C)C)O3)cc1 | inactive
37 | C[C@H]1CN([C@@H](C)CO)C(=O)Cc2cc(NC(=O)Nc3ccc(C(F)(F)F)cc3)ccc2O[C@@H]1CN(C)C(=O)Nc1ccc(C(F)(F)F)cc1 | inactive
38 | Cc1noc(C)c1S(=O)(=O)Nc1ccc2c(c1)CC(=O)N([C@H](C)CO)C[C@H](C)[C@@H](CN(C)Cc1ccccc1)O2 | inactive

Row | Compound | cytotoxicity call
39 | CS(=O)(=O)OCCCCOS(C)(=O)=O [listing 2 of 2 here] | inactive
40 | C[C@H]1CN([C@@H](C)CO)C(=O)c2cc(C#CC3(O)CCCC3)cnc2O[C@H]1CN(C)S(=O)(=O)c1ccc(F)cc1 | inactive
41 | C[C@H]1CN([C@@H](C)CO)C(=O)c2cccc(NS(=O)(=O)c3cn(C)cn3)c2O[C@@H]1CN(C)C(=O)Nc1ccc2c(c1)OCO2 | inactive
42 | C[C@@H]1CN([C@H](C)CO)C(=O)c2cc(NC(=O)Cc3ccccc3)ccc2O[C@@H]1CN(C)Cc1ccc(-c2ccccc2)cc1 | inactive
43 | Cc1noc(C)c1NC(=O)Nc1cccc2c1O[C@@H](CN(C)Cc1ccc(-c3ccccc3)cc1)[C@@H](C)CN([C@H](C)CO)C2=O | inactive
44 | C[C@@H]1CN([C@@H](C)CO)C(=O)c2cc(NC(=O)Nc3ccc(C(F)(F)F)cc3)ccc2O[C@@H]1CN(C)S(C)(=O)=O | inactive
45 | C[C@@H]1CN([C@H](C)CO)C(=O)c2cc(Br)cnc2O[C@@H]1CN(C)C(=O)Nc1ccc(F)cc1 | inactive
46 | COc1ccc(S(=O)(=O)Nc2ccc3c(c2)C(=O)N([C@@H](C)CO)C[C@@H](C)[C@H](CN(C)Cc2ccc(C(F)(F)F)cc2)OCCCC[C@@H](C)O3)cc1 | active
47 | C[C@@H]1CCCCO[C@@H](CN(C)S(=O)(=O)c2cccs2)[C@H](C)CN([C@@H](C)CO)C(=O)c2cc(NC(=O)Cc3ccccc3)ccc2O1 | inactive
48 | COc1ccc([C@H]([C@H](Cc2ccccc2)OC(C)=O)N(C[C@@H](/C=C/c2ccccc2)CC(=O)N(C)C)[C@@H](Cc2ccccc2)C(OC)OC)cc1 | active
49 | C[C@@H]1CN([C@@H](C)CO)C(=O)c2cc(NS(=O)(=O)c3cn(C)cn3)ccc2O[C@@H]1CN(C)S(=O)(=O)c1ccc(Cl)cc1 | inactive
50 | C[C@@H]1CN([C@H](C)CO)C(=O)CCCn2cc(nn2)CO[C@@H]1CN(C)C(=O)CCCN(C)C | inactive
51 | O=C(C[C@@H]1CC[C@H]2[C@@H](COC[C@@H](O)CN2S(=O)(=O)c2ccc(F)cc2)O1)NCc1ccc(Cl)c(Cl)c1 | inactive
52 | COc1ccc(S(=O)(=O)Nc2cccc3c2O[C@H](CN(C)S(=O)(=O)c2ccc(C)cc2)[C@H](C)CN([C@@H](C)CO)C3=O)cc1 | inactive
53 | C[C@H](CO)N1C[C@H](C)[C@H](CN(C)S(=O)(=O)c2ccc(Cl)cc2)Oc2c(NC(=O)c3cnccn3)cccc2C1=O | inactive
54 | CN(C)C(=O)c1ccc(-c2ccc3n(c2=O)C[C@@H]2[C@@H](CO)[C@H](C(=O)NCCc4ccccc4)N[C@H]32)cc1 | inactive
55 | Cn1ccc(C(=O)N2CC[C@@H]3OCCN(S(C)(=O)=O)[C@@H]3C2)n1 | inactive
56 | CS(=O)(=O)OCCCCOS(C)(=O)=O [listing 1 of 2 here] | inactive
